This is a sample that favours compounds with a hit; in the whole collection about 0.59% have one here.
a7 integrin act = qHTS for Activators of Integrin-Mediated Alleviation for Muscular Dystrophy; alpha7betagal myoblasts, beta-gal FDG fluorescence, 48 h; Potency, µM (doses to about 38.3 µM), for inactives: at the highest dose activation, hits mostly activators; 350,000 tested, 0.064% active; active = well fitted activation curve with a large enough effect; inconclusive = small, poorly fitted or top-dose-only effect; inactive = no such curve, though single readings can be large or run the other way;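 also: potency is read from the fitted curve at half-maximal effect; 100% = response of the positive control SU9516; nearly all actives have a fitted effect of over 60% in size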
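Alpha7betagal+/- myoblasts (passage 13) were plated 16-24 hr, then exposed to compounds (1:260 dilution of DMSO stock) for 48 hours at 37C. After MPER lysis, β-galactosidase reporter activity was read as FDG fluorescence (ex 480/em 540) after 30 minutes.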
Rango-impB inh = qHTS Assay for Inhibitors of Rango (Ran-regulated importin-beta cargo) - Importin beta complex formation. 340,000 tested, 0.031% active. Rango CFP/YFP FRET sensor + importin beta, 45 min. Potency, µM (top dose mostly 92.2 µM), for the others: top-dose inhibition of complex formation. AID 540263, 2011;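 also: potency is read from the fitted curve at half-maximal effect; 0% = DMSO wells and 100% = buffer wells lacking importin beta; nearly all actives have a fitted effect of over 15% in size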
Target sequence (Q14974 whole entry, looked up): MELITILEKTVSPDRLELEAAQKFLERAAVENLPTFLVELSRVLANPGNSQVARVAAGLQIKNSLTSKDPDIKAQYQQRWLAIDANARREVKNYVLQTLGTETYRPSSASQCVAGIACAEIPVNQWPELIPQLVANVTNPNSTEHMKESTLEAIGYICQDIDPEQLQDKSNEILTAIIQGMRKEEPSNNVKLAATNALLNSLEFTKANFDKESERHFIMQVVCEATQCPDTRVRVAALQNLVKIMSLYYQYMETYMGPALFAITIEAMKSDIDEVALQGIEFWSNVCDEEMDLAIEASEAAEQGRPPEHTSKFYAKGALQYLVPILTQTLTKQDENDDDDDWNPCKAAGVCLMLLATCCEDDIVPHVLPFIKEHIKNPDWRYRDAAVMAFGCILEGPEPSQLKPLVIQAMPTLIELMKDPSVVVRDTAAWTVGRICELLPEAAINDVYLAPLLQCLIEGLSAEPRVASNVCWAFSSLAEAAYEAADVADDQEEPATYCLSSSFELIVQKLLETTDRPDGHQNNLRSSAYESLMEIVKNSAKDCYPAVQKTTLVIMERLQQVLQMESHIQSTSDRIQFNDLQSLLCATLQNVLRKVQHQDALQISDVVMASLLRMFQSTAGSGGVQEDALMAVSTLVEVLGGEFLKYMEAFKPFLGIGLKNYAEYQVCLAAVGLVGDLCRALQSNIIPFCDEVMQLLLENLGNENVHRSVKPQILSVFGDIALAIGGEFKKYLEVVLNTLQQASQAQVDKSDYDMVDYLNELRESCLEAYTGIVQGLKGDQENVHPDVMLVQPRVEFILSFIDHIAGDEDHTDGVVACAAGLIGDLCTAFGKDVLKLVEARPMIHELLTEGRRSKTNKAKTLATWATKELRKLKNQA
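FRET biosensor Rango (snurportin 1 IBB between N-terminal EYFP and C-terminal Cerulean), 50 nM in PBS/1 mM DTT/0.02% Tween-20/0.1% BSA, preincubated 5 min RT with compound; 0.125 microM importin beta added, 45 min RT, CFP/YFP FRET ratio read.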
Giardia kill = Small Molecules that selectively kill Giardia lamblia: qHTS; Giardia lamblia trophozoite viability; activity change, % at 7.66 µM, hits read low; 340,000 tested, 0.15% active; in the data active = activity change below about -80%; inconclusive = between about -30% and that limit;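 also: parasites exposed to compound for two days anaerobically before the ATP read; % is scaled to controls: 0 for no effect and ±100 for the full control effect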
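Anaerobic 48 hrs incubation at 37 deg C of 100 trophozoites/well with test compounds; ATPLite 1-Step luminescence, 15-30 min RT, reports cellular ATP as viability.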
uPA surface inh = qHTS for Inhibitors of Cell Surface uPA Generation; 330,000 tested, 0.31% active; Potency, µM (series often up to 38.3 µM), for inactives: at the top dose activity change, negative = inhibition, actives largely listed as inhibitors; cell surface uPA generation assay, qHTS; active = well fitted inhibition curve with a large enough effect; inconclusive = small, poorly fitted or top-dose-only effect; inactive = no such curve, though single readings can be large or run the other way; tested in mouse RAW 264.7 cells; also: potency is read from the fitted curve at half-maximal effect; % is scaled to controls: 0 for no effect and ±100 for the full control effect; nearly all actives have a fitted effect of over 55% in size
Rango dissoc inh = qHTS Assay for Inhibitors of RanGTP induced Rango (Ran-regulated importin-beta cargo) - Importin beta complex dissociation | Biochemical FRET Rango-importin beta, RanGTP-induced dissociation | Potency, µM (top dose mostly 46.1 µM), for the others: top-dose activity change, negative = inhibition | 340,000 tested, 0.071% active; also: potency is read from the fitted curve at half-maximal effect; % of control where 0% means no effect; nearly all actives have a fitted effect of over 45% in size
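Recombinant Rango FRET biosensor (EYFP–snurportin 1 IBB–cerulean CFP10) at 0.1 uM premixed with 0.25 uM importin beta in PBS, 1 mM DTT, 0.02% Tween-20, 0.1% BSA. Compound added 5 min; RanGTP-RCC1 (0.6 uM Ran, 2 mM GTP, 0.2 uM RCC1) then triggers release, read at 45 min.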
* hit, by the source's call; ? = inconclusive; / = not tested or not shown; [ ] = another dose, or the depositor's remark. Unless noted, calls follow the shape of the full dose curve.

SMILES	a7 integrin act	Rango-impB inh	Giardia kill	uPA surface inh	Rango dissoc inh
O=C(NC(C(=O)N/N=C/c1cc([N+](=O)[O-])ccc1O)c1n[nH]c(=O)c2ccccc12)c1ccccc1 (configuration not stated)	2%	?	-1	2%	16µM*
CCOc1ccccc1NC(=O)c1cccc2c1C(=O)N(C1CCCCC1)C2	3.2µM*	5%	-2	4%	-4%
O=C(Nc1cc(S(=O)(=O)N2CCOCC2)ccc1N1CCOCC1)c1ccccc1[N+](=O)[O-]	28%	0%	-6	1%	13%
CC(NC(=O)NC1CCCCC1)C(c1cccs1)N1CCN(c2ccccc2)CC1 (configuration not stated)	-13%	6%	-18	10µM*	0%
CC(NC(=O)c1cc(S(=O)(=O)N2CCOCC2)cn1C)c1ccccc1 (configuration not stated)	-4%	1%	0	8%	12%
C/C=C1\COC(C(=O)NCCN2CCOCC2)(C(F)(F)F)C=C1C=C1CCCCC1 (configuration not stated)	/	/	-22	/	/
CCOc1ccc(N(CC(=O)Nc2cc(Cl)ccc2C)S(C)(=O)=O)cc1	-13%	-1%	2	?	3%
C=CCc1c(C)nc(-c2ccccc2)nc1N/N=C/c1ccncc1	19%	0%	-9	-5%	28%
CCOc1cccc2cc(C(=O)NCc3ccc(C)cc3)c(=N)oc12	7%	-2%	7	-1%	0%
CCOc1ccc(/C=N/Nc2ccccn2)cc1	11%	-1%	-16	6.3µM*	1%
Cc1nc2cc(-c3ccccc3)sc2c(=O)n1N	?	0%	?	-11%	11%
Cc1noc(C)c1C(=O)Nc1nc2ccc(S(C)(=O)=O)cc2s1	-25%	-1%	?	5µM*	-3%
COc1ccc(C(=O)NC2CCCCC2)cc1OC1CCN(C(C)C)CC1	-22%	-4%	-9	-5%	1%
O=C(Nc1ccc(N2CCN(Cc3ccccc3F)CC2)cc1)c1ccc([N+](=O)[O-])o1	-50%	6%	-96*	-4%	-1%
CC(C)(C)N/C=C(\C#N)S(=O)(=O)c1ccc(Br)cc1	11µM*	-1%	-11	-3%	-5%
CCOc1ccc(S(=O)(=O)NCCC(=O)N2CCN(C(C)=O)CC2)cc1	17%	/	/	/	/
CCOC(=O)c1c(NC(=O)c2ccc(N3C(=O)[C@@H]4[C@H](C3=O)[C@H]3C=C[C@@H]4C3)cc2)sc2c1CCCC2	2%	-2%	-26	12%	0%
CC(C)(C)C(=O)Nc1ccc(NC(=O)c2ccco2)nc1	6%	-1%	-94*	-16%	2%
COc1ccccc1-c1nc(-c2ccccn2)no1	14%	-3%	?	1.4µM*	13%
COc1ccc(-c2nsc3c(N4CCCCC4)ncnc23)cc1	?	-3%	?	-5%	0%
CCOC(=O)C1=C(C)N=c2s/c(=C/c3cccc([N+](=O)[O-])c3O)c(=O)n2C1c1ccc(OC)cc1OC (configuration not stated)	19%	0%	-80*	2%	0%
O=[N+]([O-])c1ccc(Cl)cc1N/N=C/c1ccncc1	5.6µM*	1%	4	6%	1%
CS(=O)(=O)c1ccc(C(=O)OCC(=O)NCC2CCCO2)cc1[N+](=O)[O-] (configuration not stated)	/	/	-3	/	/
CC1=C(C(=O)N(C)C)CC(CC(=O)NC(c2ccccc2)c2ccccc2)C(=O)N1CCC1=CCCCC1 (configuration not stated)	-8%	/	/	/	/
COc1ccccc1CNS(=O)(=O)c1cc(C)ccc1OC	-6%	-1%	15	-5%	12%
SMILES	a7 integrin act	Rango-impB inh	Giardia kill	uPA surface inh	Rango dissoc inh
O=C1CCCN1c1ncc(S(=O)(=O)c2ccc([N+](=O)[O-])cc2)s1	-44%	1%	-27	-8%	8%
Cc1ccnc(NC(=O)c2ccc(Cl)c(NC(=O)c3ccccc3C)c2)c1	0%	4%	-3	-2%	6%
COc1ccc(C)cc1NC(=O)CNC(c1ccccc1)c1ccc(C)cc1 (configuration not stated)	-20%	-1%	?	1.8µM*	4%
CC(=O)Nc1ccc(SCCN2CCN(C)CCC2=O)cc1	/	/	-10	/	/
c1ccc2c(NCCc3c[nH]c4ccccc34)c3ccccc3nc2c1	-59%	?	-12	?	15µM*[inhibitor]
Cc1ccc(Nc2nc(N)c3ccccc3n2)cc1C	?	0%	-22	7.1µM*	0%
O=C(Cc1ccc(N2CCNC2=O)cc1)N1CCCC(Nc2cccc(F)c2)C1 (configuration not stated)	-19%	4%	-30	1.4µM*	-8%
O=[N+]([O-])c1cc2cccnc2c2ncccc12	-18%	-1%	-88*	-12%	-22%
CCN(CC)CCOC(=O)c1ccc(N/C=C(/C#N)c2nc(-c3cc4ccccc4oc3=O)cs2)cc1	-1%	-2%	-89*	-9%	-12%
COC(=O)C1SCC2C(=O)N(Cc3ccc(F)cc3)CC(=O)N21 (configuration not stated)	8.9µM*	1%	-16	-10%	1%
COc1ccc(N2CCN(C(c3ccccc3)c3nnnn3Cc3ccccc3)CC2)cc1 (configuration not stated)	/	/	9	/	/
COC(=O)c1ccccc1NC(=O)CSc1nc2ccsc2c(=O)n1CCCCC(=O)O	17%	/	/	/	/
O=C(Cc1cccs1)NCCS(=O)(=O)N1CCN(c2ccccc2F)CC1	-19%	1%	-4	3.2µM*	2%
C[C@H](CO)N1C[C@H](C)[C@@H](CN(C)Cc2ccccc2)OCc2cnnn2CCCC1=O	7%	/	/	/	/
COc1cc(NC(=O)C2C3C=CC(C3)C2C(=O)O)ccc1NC(=O)c1ccccc1 (configuration not stated)	8.9µM*	?	-19	-1%	-11%
COc1cc(C(=O)N2CCN(c3cccc(C(F)(F)F)c3)CC2)ccc1OCC(=O)N1CCOCC1	-16%	2%	-6	-7%	-1%
COc1ccc(Oc2c(OC)cc(NCc3ccc(CN)cc3)c3ncccc23)cc1	-13%	/	/	/	/
Cc1ccc(NC(=O)c2cccc(S(=O)(=O)Nc3c(C)n(C)n(-c4ccccc4)c3=O)c2)cc1C	3%	-2%	8	10%	-4%
Cc1ccccc1N1CCN(Cc2ccc([N+](=O)[O-])o2)CC1	-22%	-3%	-83*	-1%	-2%
Cn1cnnc1Sc1ccc(/C=C/C(=O)c2ccc(O)cc2)cc1[N+](=O)[O-]	8%	1%	-4	8.9µM*	21%

Compound activity (PubChem)
